Only some compounds are listed: those with a hit (about 3.7% of all), similar ones and a draw of the others.
tim23-1 inh: growth inhibitors of tim23-1 mutant yeast. 330,000 compounds, 1.3% hits. inhibition, % at 20 µM. S. cerevisiae tim23-1 growth, BacTiter-Glo luminescence, 24 h;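 active means growth inhibition of the mutant yeast at or above 50%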;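 further: temperature-sensitive mutant grown at 25 °C; plate controls were DMSO-treated mutant yeast for no effect and medium wells lacking yeast for full effect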
PfHsp90 yeast 2: inhibits growth of yeast expressing Plasmodium falciparum Hsp90; inhibition, % at 9.4 µM; 310,000 compounds, 0.32% hits; S. cerevisiae expressing PfHsp90, BacTiter-Glo ATP, 48 h; yeast lacking PDR1 and PDR3 efflux regulators;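 active means every replicate shows inhibition above about 80%, whatever the replicate mean, limit read from the data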;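 further: 0% = DMSO neutral controls and 100% = 20 µM radicicol positive controls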
V-ATPase pH: yeast V-ATPase proton transport regulation by pHLuorin. response, % at 10 µM. 350,000 compounds, 0.37% hits. S. cerevisiae, pHLuorin cytosolic pH fluorescence. AID 504577; in the data active means response mostly above about 7.3%, no sharp cut-off; inactive means mostly below about 5.4%; further: actives read high
tim10-1 inh: growth inhibitors of tim10-1 mutant yeast. S. cerevisiae tim10-1 ts strain growth, BacTiter-Glo, 24 h. inhibition, % at 20 µM. 330,000 compounds, 2.2% hits. AID 463190;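 active means inhibition of at least 40%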;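 further: mutant grown at 25 °C; 0% = DMSO wells with yeast and 100% = wells holding no yeast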
TIM10 inh: inhibits growth of TIM10 yeast strain; S. cerevisiae TIM10 strain growth, BacTiter-Glo luminescence, 24 h; inhibition, % at 10 µM; 330,000 compounds, 1.4% hits;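 active means inhibition of 40% or more at the single tested concentration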;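 further: wild-type TIM10 isogenic control strain grown at permissive 25 °C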
tim10-1 confirm: tim10-1 yeast growth inhibition, confirmed; AID 463213; S. cerevisiae tim10-1 ts strain growth, BacTiter-Glo, 24 h; inhibition, % at 20 µM; shares compounds with tim10-1 inh; 7,400 compounds, 56% hits;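 active means inhibition of yeast growth at or above a set limit in either of two repeat tests at 20 µM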;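 further: tim10-1 mutant grown at permissive 25 °C to find synthetic lethal compounds; 0% = DMSO yeast wells and 100% = medium wells without yeast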
* marks the source's active call; other numbers are inactive results.

What do the screens show for `CCn1c(=O)c(CCC(=O)NCC2CCCO2)c(C)c2c(C)nn(-c3ccc(C)cc3)c21` (stereo unspecified)?
tim23-1 inh: 10; PfHsp90 yeast 2: 10; V-ATPase pH: -2; tim10-1 inh: 41*; TIM10 inh: 3; tim10-1 confirm: -7

How did Cn1c(N2CCOCC2)nc(-c2ccccc2)c1-c1ccccc1 do in these assays?
tim23-1 inh: 41; PfHsp90 yeast 2: 43; V-ATPase pH: 1; tim10-1 inh: 46*; TIM10 inh: 39; tim10-1 confirm: 39*

What do the screens show for `CC(C)NC(=S)N=Nc1c(O)[nH]c2ccc([N+](=O)[O-])cc12`?
tim23-1 inh: -7; V-ATPase pH: 1; tim10-1 inh: 17; TIM10 inh: 21

What do the screens show for `O=S1(=O)[C@H]2C[C@H](CO)O[C@@]2(CO)CN1Cc1ccc(-c2ccc(F)cc2)cc1`?
tim23-1 inh: 33; PfHsp90 yeast 2: 0; V-ATPase pH: -3; tim10-1 inh: 12; TIM10 inh: 3

How did CCc1ccc(-n2c(Cc3ccccc3)n[nH]c2=S)cc1 do in these assays?
tim23-1 inh: 31; V-ATPase pH: 5; tim10-1 inh: 48*; TIM10 inh: 13; tim10-1 confirm: 27

What do the screens show for `CC(C)c1ccc(S(=O)(=O)N2CCN(CC(=O)c3ccc(O)c(O)c3)CC2)cc1`?
tim23-1 inh: 24; PfHsp90 yeast 2: -16; V-ATPase pH: -2; tim10-1 inh: 50*; TIM10 inh: 22; tim10-1 confirm: 9

Results for COc1ccc2c(c1)/C(=N/OC(=O)c1cccs1)CCC2 ?
tim23-1 inh: 34; PfHsp90 yeast 2: -4; V-ATPase pH: 1; tim10-1 inh: 52*; TIM10 inh: 19; tim10-1 confirm: 41*

Results for COc1cccc(CN2C(=O)C(C)Oc3ccccc32)c1 (stereo unspecified) ?
tim23-1 inh: -3; PfHsp90 yeast 2: -10; V-ATPase pH: 2; tim10-1 inh: 10; TIM10 inh: -2

Results for O=S(=O)(NCCSc1ccccc1)c1ccc2c(c1)OCCO2 ?
tim23-1 inh: 36; PfHsp90 yeast 2: 7; V-ATPase pH: 3; tim10-1 inh: 41*; TIM10 inh: 5; tim10-1 confirm: 24

What do the screens show for `CCOC(=O)c1c(NC(=O)CSc2nnc(-c3ccco3)o2)sc(C)c1C`?
tim23-1 inh: 24; PfHsp90 yeast 2: -13; V-ATPase pH: -3; tim10-1 inh: 42*; TIM10 inh: 22; tim10-1 confirm: 17

How did Clc1ccccc1OCc1nnc(-c2ccccc2Br)o1 do in these assays?
tim23-1 inh: 48; PfHsp90 yeast 2: -19; V-ATPase pH: 1; tim10-1 inh: 49*; TIM10 inh: 36; tim10-1 confirm: 34*

How did O=C1C2Sc3[nH]c(=O)sc3C(c3ccccc3)C2C(=O)N1c1ccc(Cl)cc1 (stereo unspecified) do in these assays?
tim23-1 inh: 40; PfHsp90 yeast 2: 0; V-ATPase pH: 5; tim10-1 inh: 42*; TIM10 inh: 39; tim10-1 confirm: 29

Results for O=C(CCO)c1ccc(O)cc1 ?
tim23-1 inh: 11; PfHsp90 yeast 2: 18; V-ATPase pH: -1; tim10-1 inh: 3; TIM10 inh: -5

What do the screens show for `O=C(COC(=O)COc1ccccc1Cl)Nc1ccccc1OC(F)F`?
tim23-1 inh: 12; V-ATPase pH: 0; tim10-1 inh: 19; TIM10 inh: 4

What do the screens show for `Cc1ccc(C)c(NS(=O)(=O)c2cc3c4c(c2)CC(=O)N4CCC3)c1`?
tim23-1 inh: 21; PfHsp90 yeast 2: 9; V-ATPase pH: 3; tim10-1 inh: 31; TIM10 inh: 9

Results for CC1CCc2c(sc(NC(=O)C3=COCCO3)c2C(N)=O)C1 (stereo unspecified) ?
tim23-1 inh: 21; PfHsp90 yeast 2: -2; V-ATPase pH: 5; tim10-1 inh: 13; TIM10 inh: 16

What do the screens show for `CC[C@@H](C)[C@H](NC(=O)OC(C)(C)C)c1nnc(S(=O)(=O)Cc2cc(C)ccc2C)o1`?
tim23-1 inh: 43; PfHsp90 yeast 2: 106*; V-ATPase pH: 3; tim10-1 inh: 52*; TIM10 inh: 35; tim10-1 confirm: 57*

How did O=C(Cc1ccccc1)NCC(=O)N1CCN(c2ccccc2)CC1 do in these assays?
tim23-1 inh: 9; PfHsp90 yeast 2: 7; V-ATPase pH: -1; tim10-1 inh: 2; TIM10 inh: -1

How did CC(OC(=O)/C(C#N)=C/c1ccc(N(C)C)cc1)C(=O)N(C)Cc1ccccc1 (stereo unspecified) do in these assays?
tim23-1 inh: 30; PfHsp90 yeast 2: 15; V-ATPase pH: -4; tim10-1 inh: 27; TIM10 inh: 10

What do the screens show for `Cc1ccc(S(=O)(=O)NCCC(c2ccccc2)c2ccco2)cc1` (stereo unspecified)?
tim23-1 inh: 37; PfHsp90 yeast 2: -17; V-ATPase pH: -1; tim10-1 inh: -19; TIM10 inh: -8

How did COCCN1CN(S(=O)(=O)c2cccc(Cl)c2)c2nc3ccccc3nc21 do in these assays?
tim23-1 inh: 39; PfHsp90 yeast 2: -36; V-ATPase pH: -1; tim10-1 inh: 45*; TIM10 inh: 19; tim10-1 confirm: 10

Results for COc1ccc(-c2nnc(NC(=O)c3ccc(S(=O)(=O)N4CCc5ccccc5C4)cc3)o2)cc1 ?
tim23-1 inh: 12; PfHsp90 yeast 2: -7; V-ATPase pH: -1; tim10-1 inh: 44*; TIM10 inh: 39; tim10-1 confirm: 39*

How did N/C(=N\OC(=O)CSc1ccccc1)c1ccccn1 do in these assays?
tim23-1 inh: 18; PfHsp90 yeast 2: 4; V-ATPase pH: -6; tim10-1 inh: 25; TIM10 inh: 11

How did O=C(COC(=O)c1cccc(S(=O)(=O)N2CCc3ccccc3C2)c1)NCc1ccco1 do in these assays?
tim23-1 inh: 3; PfHsp90 yeast 2: 12; V-ATPase pH: -2; tim10-1 inh: 41*; TIM10 inh: 1; tim10-1 confirm: 12

How did CCOc1ccc(S(=O)(=O)NN=C(C)c2cccnc2)cc1 do in these assays?
tim23-1 inh: 5; PfHsp90 yeast 2: -15; V-ATPase pH: -4; tim10-1 inh: -4; TIM10 inh: 8

How did COc1cc(/C=C/c2nc(-c3ccccc3O)n[nH]2)cc(OC)c1OC do in these assays?
tim23-1 inh: 45; PfHsp90 yeast 2: -33; V-ATPase pH: 0; tim10-1 inh: 40*; TIM10 inh: 38; tim10-1 confirm: 28

How did Cc1ccc(C(=O)O/N=C2/CC3CCC2(C)[C@@]3(C)CBr)cc1 (stereo partly specified) do in these assays?
tim23-1 inh: 44; PfHsp90 yeast 2: -4; V-ATPase pH: 0; tim10-1 inh: 37; TIM10 inh: 8

What do the screens show for `Cc1cccc2c1N(CCOc1ccc(C(C)(C)C)cc1)C(=O)C2=O`?
tim23-1 inh: 43; PfHsp90 yeast 2: -25; V-ATPase pH: -4; tim10-1 inh: 46*; TIM10 inh: 28; tim10-1 confirm: 33*

What do the screens show for `O=C(/C=C/C(Cl)(Cl)Cl)Nc1ccc(Cl)cc1`?
PfHsp90 yeast 2: -3; V-ATPase pH: -1

Screening data from PubChem.
